Data: PubChem BioAssay (NCATS)
Inconclusive results are not listed. Entries that show only a call come without a potency. The source made the active and inactive calls. Calls come from the whole dose curve; as a rule, active = well fitted curve in the direction sought with a large enough effect; inconclusive = small, poorly fitted or top-dose-only effect, or another doubt; inactive = no such curve, though single readings can be large; an effect the other way counts as inactive or inconclusive.

Key:
[1] = qHTS for Inhibitors of Plasmodium falciparum (DD2) proliferation (AID 504314)
How it was run: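 SYBR Green growth assay: 72 h compound exposure of infected red cells (2.5% hematocrit, 0.3% parasitemia), then lysis and overnight dye staining, fluorescence 485/535 nm. Values scaled between DMSO and 0.29 uM artemisinin controls.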

[2] = qHTS for Inhibitors of Plasmodium falciparum (CP250) proliferation (AID 504320)
How it was run: (§1)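 Parasite growth measured as SYBR Green DNA fluorescence (ex 485, em 535 nm) after overnight lysis following 72 h culture at 37 °C, 0.3% parasitemia, 2.5% hematocrit. Values normalized against DMSO and 0.29 uM artemisinin controls, with plate-stack correction.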

[3] = qHTS for Inhibitors of Plasmodium falciparum (GB4) proliferation (AID 504315); note: nearly all actives have a fitted effect of over 50% in size
How it was run: as §1

[4] = qHTS for Inhibitors of Plasmodium falciparum (7G8) proliferation (AID 504316); note: nearly all actives have a fitted effect of over 65% in size
How it was run: as §1

[5] = qHTS for Inhibitors of Plasmodium falciparum (HB3) proliferation (AID 504318); note: nearly all actives have a fitted effect of over 60% in size
How it was run: as §1
Potency is the fitted concentration of half-maximal effect.

Structure (SMILES) | Potency [1] | Potency [2] | Potency [3] | Potency [4] | Potency [5]
C#CCCOC(=O)N1C2=NC(C(=O)OC)=C(C(=O)OC)[C@@H]3N(CC#CC)c4ccccc4[C@]23C[C@H]1C(=O)OC | inactive | inactive |  |  | 
COc1ccc(-c2nc3c(c4c2C[C@H](c2ccccc2)OC4)CN(C(=O)Cc2cccs2)CC3)c(C)c1 | inactive | inactive |  |  | 
C=CCNC(=O)N1C2=NC(C(=O)OC)=C(C(=O)OC)[C@@H]3N(Cc4ccccc4)c4ccccc4[C@]23C[C@H]1C(=O)OC |  |  | 1900 nM (active) | 1510 nM (active) | 3160 nM (active)
C=CCN1c2ccccc2[C@]23C[C@@H](C(=O)OC)N(C(=O)c4ccc(Br)cc4)C2=NC(C(=O)OC)=C(C(=O)OC)[C@H]13 | inactive | inactive |  |  | 
C=CC1=C2C=C(C3CC3)N(C3CC3)C=C2C(=O)C(C)(OC(=O)c2ccco2)C1=O (stereo unspecified) |  | inactive | inactive | inactive | inactive
COC(=O)C1=C(C(=O)OC)[C@@H]2N(Cc3ccccc3)c3ccccc3[C@@]23C[C@@H](C(=O)OC)N(S(=O)(=O)c2cccs2)C3=N1 | inactive | inactive |  |  | 
CCOC(=O)CN1C(=O)N(CC)C(C)=C(C(=O)OC)[C@@H]1c1ccccc1 |  | inactive | inactive | inactive | inactive
COC(=O)C1=C(C)N(Cc2ccccc2)C(=NCCc2cccnc2)NC1c1ccc(Br)cc1 (stereo unspecified) | 1500 nM (active) | 1900 nM (active) |  |  | 
COc1cccc(CC(=O)N2CCc3nc(-c4ccc(OC)cc4C)c4c(c3C2)CO[C@@H](c2ccccc2)C4)c1 | inactive | inactive |  |  | 
COC(=O)CC1c2ccccc2C=C(/C=C/c2ccc3c(c2)OCO3)N1C(=O)OC (stereo unspecified) | inactive | inactive |  |  | inactive
